Here are results for 40 compounds from PubChem BioAssay (Tox21).

Records with an inconclusive call do not appear. Where a call stands in place of a potency, no number is given. The source made the active and inactive calls. The call rests on the fitted dose curve; in most records, active means well fitted inhibition curve with a large enough effect in the repeat runs; inconclusive means weak or mixed curves; inactive means no such curve, though single readings can be large or run the other way.
Potency means the concentration at half of the fitted maximal effect.

Androgen receptor (Homo sapiens), sequence (P10275 whole entry, looked up): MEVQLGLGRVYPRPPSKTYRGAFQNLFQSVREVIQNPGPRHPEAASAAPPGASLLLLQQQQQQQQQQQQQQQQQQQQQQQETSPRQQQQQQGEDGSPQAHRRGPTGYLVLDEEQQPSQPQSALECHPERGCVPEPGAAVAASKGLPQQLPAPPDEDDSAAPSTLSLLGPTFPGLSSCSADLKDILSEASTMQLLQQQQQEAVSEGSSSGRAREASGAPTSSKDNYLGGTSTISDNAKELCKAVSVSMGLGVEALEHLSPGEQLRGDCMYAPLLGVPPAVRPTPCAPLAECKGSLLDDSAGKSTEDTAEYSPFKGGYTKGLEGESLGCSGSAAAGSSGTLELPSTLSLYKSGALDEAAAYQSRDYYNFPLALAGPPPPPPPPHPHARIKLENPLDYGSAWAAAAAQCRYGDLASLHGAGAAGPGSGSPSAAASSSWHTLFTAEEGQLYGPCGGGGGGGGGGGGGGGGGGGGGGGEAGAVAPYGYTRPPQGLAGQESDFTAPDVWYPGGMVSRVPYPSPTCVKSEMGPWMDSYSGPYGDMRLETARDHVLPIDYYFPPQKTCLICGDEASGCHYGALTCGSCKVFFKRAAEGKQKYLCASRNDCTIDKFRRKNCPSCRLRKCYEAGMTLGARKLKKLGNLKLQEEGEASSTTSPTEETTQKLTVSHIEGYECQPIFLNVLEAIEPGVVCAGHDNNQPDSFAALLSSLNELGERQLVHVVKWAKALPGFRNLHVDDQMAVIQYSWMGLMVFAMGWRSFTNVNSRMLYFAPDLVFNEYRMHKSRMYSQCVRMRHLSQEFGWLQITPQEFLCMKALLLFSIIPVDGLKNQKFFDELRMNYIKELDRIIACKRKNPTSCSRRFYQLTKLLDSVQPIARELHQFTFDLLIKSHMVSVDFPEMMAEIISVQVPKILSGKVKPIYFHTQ

The experiment concerns the target Androgen receptor (Homo sapiens) (UniProt P10275). Briefly: qHTS assay to identify small molecule antagonists of the androgen receptor (AR) signaling pathway using the MDA cell line in the presence of 0.5 nM R1881 (AID 1259243). Further: nearly all actives have a fitted effect of over 50% in size. The note with it: MDA-kb2 MMTV-luciferase, R1881 0.5 nM, 16 h; series mostly up to 92.4 µM. The text has this:
U.S. Tox21 Program National Center for Advancing Translational Sciences [NCATS] NIH Chemical Genomics Center [NCGC] U.S. Environmental Protection Agency [EPA] National Institutes of Environmental Health Sciences [NIEHS] National Toxicology Program [NTP] U.S. Food and Drug Administration [FDA] Tox21 Assay Overview: Androgen receptor (AR) is an important member of the nuclear receptor family. Its signaling plays a critical role in AR-dependent prostate cancer and other androgen related diseases. Considerable attention has been given in the past decades to develop methods to study and screen for the environmental chemicals that have the potential to interfere with metabolic homeostasis, reproduction, developmental and behavioral functions. Therefore AR binding assay for screening androgen antagonists can be used to identify potential endocrine disruptors. MDA-kb2 cells (from ATCC, deposited by Wilson et al.) were used to screen for AR inhibitors against Tox21 compound libraries. These cells are human breast carcinoma cells that were stably transfected with a luciferase reporter gene under control of the MMTV promoter that contains response elements for both androgen receptor (AR) and glucocorticoid receptor (GR). The current screening for identification of AR inhibitors against Tox21 libraries used lower concentration (0.5 nM) of R1881 as a stimulator.
Tox21 Assay Protocol Summary: MDA-kb2 cells (cells cultured without CO2) were dispensed at 3,000 cells/well in 4 uL of culture medium into white wall/solid-bottom 1536-well plates (Corning Life Sciences, Corning, NY) using a Multidrop Combi (ThermoFisher Scientific, Waltham, MA) dispenser. After the assay plates were incubated at a 37C and 0% CO2 for 5 hr, 23 nL of compounds dissolved in DMSO, positive controls or DMSO only was transferred to the assay plate by a Pintool station (Kalypsys, San Diego, CA). The transfer of compounds was followed by the addition of 1 uL of 0.5 nM (final concentration) agonist (R1881)/culture medium using a Flying Reagent Dispenser (FRD, Aurora Discovery, San Diego, CA). The plates were incubated at 37C and 0% CO2 for 16 hr. For luciferase reporter gene assay, 4 uL of ONE-Glo reagent (Promega Corporation, Madison, WI) was added to each well using the FRD and after 30 min incubation at room temperature luminescence intensity was measured using ViewLux plate reader (PerkinElmer, Shelton, CT).
On the technique in general: In qHTS, concentration-response curves come from the screen itself.
With `O=C(NC(=O)c1c(F)cccc1F)Nc1cc(Cl)c(Oc2ncc(C(F)(F)F)cc2Cl)c(Cl)c1`, the Potency was 26.1 µM (active). The result for `C/C(=C\c1ccccc1)[N+](=O)[O-]` reads 12.2 µM (active); that for `II`, “inactive”.

Turning to `S=C=NCc1ccccc1`, the Potency was 27.6 µM (active). Consider `Cc1ccc(-c2c(Cl)nc(C#N)n2S(=O)(=O)N(C)C)cc1`, for which the Potency is 38.5 µM (active).

For `O=S1OC[C@@H]2[C@H](CO1)[C@]1(Cl)C(Cl)=C(Cl)[C@@]2(Cl)C1(Cl)Cl` (stereo not given in full), the Potency is 48.6 µM (active). The result for `Brc1ccccc1` reads “inactive”; that for `C=CC(=O)NCNC(=O)C=C`, “inactive”. The result for `CCOC(=O)COc1cc(-c2nn(C)c(OC(F)F)c2Cl)c(F)cc1Cl` reads “inactive”; that for `OC(c1ccc(Cl)cc1)(c1ccc(Cl)cc1)c1cccnc1`, 27.3 µM (active). As for `Cc1ccc2ccccc2c1`, the Potency result was “inactive”. Consider `CC(=O)NC1CCSC1=O` (stereo not given), for which the Potency result was “inactive”. The result for `COP(=S)(Oc1cc(Cl)c(Br)cc1Cl)c1ccccc1` (stereo not given) reads 27.3 µM (active).

In the case of `O=C(C(Cl)(Cl)Cl)C(Cl)(Cl)Cl`, the Potency entry was “inactive”. On to `Cc1ccccc1C(=O)Nc1cccc(OC(C)C)c1`, for which the Potency entry is “inactive”.

Take `ClCc1cccc(Cl)c1`: the Potency entry is “inactive”.

With `COP(=S)(OC)Oc1ccc([N+](=O)[O-])cc1Cl`, the Potency is 6.86 µM (active). The result for `CCCCCCCCCCOC(=O)c1ccccc1C(=O)OCCCCCCCCCC` reads “inactive”; that for `c1cc2ccc3cccc4ccc(c1)c2c34`, 16.1 µM (active); that for `C[C@@H]1CC[C@H]2[C@@H](C)C(=O)O[C@@H]3O[C@@]4(C)CC[C@@H]1[C@]32OO4`, “inactive”. With `CS/C(C)=N/OC(=O)N(C)SN(C)C(=O)O/N=C(\C)SC`, the Potency result is “inactive”. The result for `NS(=O)(=O)C(F)(F)C(F)(F)C(F)(F)C(F)(F)C(F)(F)C(F)(F)C(F)(F)C(F)(F)F` reads “inactive”; that for `O=NN1CCCCCC1`, “inactive”; that for `O=C(CCl)c1ccc(Cl)cc1Cl`, 13.3 µM (active).

Consider `Sc1ccccc1Cl`, for which the Potency result was “inactive”.

Turning to `O=[N+]([O-])C(Br)(CO)CO`, the Potency entry is “inactive”. The result for `CCCCC(O)(Cn1cncn1)c1ccc(Cl)cc1Cl` (stereo not given) reads 54.4 µM (active); that for `IC(I)=C(I)I`, 15.4 µM (active). On to `COc1ccc(-c2ccccc2)cc1NNC(=O)OC(C)C`, for which the Potency was 63.7 µM (active). The result for `Cc1cc(=O)[nH]o1` reads “inactive”; that for `COC1=CC(=O)O[C@@H](CCc2ccccc2)C1`, 40.1 µM (active); that for `C[N+](C)(C)CCCl`, “inactive”. Consider `NCCCNCCCN`, for which the Potency result is “inactive”.

In the case of `N#CCC#N`, the Potency was 10.9 µM (active). The result for `CCOP(=S)(OCC)Oc1nc(Cl)c(Cl)cc1Cl` reads 27.4 µM (active); that for `C[C@]12CC[C@H]3[C@@H](CCC4=CC(=O)CC[C@@H]43)[C@@H]1CC[C@@H]2OC(=O)CCC1CCCCC1`, “inactive”; that for `CC1CC(CC2CCC(N)C(C)C2)CCC1N` (stereo not given), “inactive”.

For the compound `N#Cc1cc(I)c(O)c(I)c1`, the Potency is 54.5 µM (active). The result for `COP(=S)(OC)Oc1cc(Cl)c(I)cc1Cl` reads 54.5 µM (active); that for `COC(C)(C)CCC[C@H](C)C/C=C/C(C)=C/C(=O)OC(C)C`, “inactive”.
